Laboratory results published in PubChem BioAssay.
Several values for one entry are separate records, joined by “and”; a condition that tells them apart may be missing. Equal entries are not always repeated. The source holds several records for some structures; these can differ, active in one and inactive in another. Activity calls are given as the source filed them.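 How the source made its calls, unless noted: active means inhibition at or above 50% relative to wild type and mutant plate controls; inactive means inhibition below 50%.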

Key:
[1] = inhibitors of TNFa-induced NFkB p65 translocation, primary screen, imaging, HUVEC, MLSMR starter and 10KST1 sets (AID 438;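 active means inhibition above 20% together with a positive visual image hit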;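 further: compound added about 3h40 before a 20 min TNFalpha stimulation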;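 on inhibition: signal is the nuclear over cytoplasmic p65 intensity ratio per well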); details: HUVEC TNFa-induced p65 nuclear translocation; cell count: measured here: nuclei count (cytotoxicity indicator), at 2.08 µM; inhibition: at 2 µM, stronger effect = higher value, 0% TNFa-plus-vehicle, 100% no-TNFa wells
[2] = inhibitors of mutant huntingtin aggregation, primary screen, imaging, exon1htt(103Q)mCFP cells, high-content imaging (AID 483;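 active means visual image review flags a hit and inhibition of aggregation exceeds 20%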;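 further: compound exposure lasted 3 days before fixation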;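 on nuclei count: percent of the per-plate median nuclei count of sample wells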); details: exon1htt(103Q)mCFP cell line, aggregate imaging, at 2 µM; inhibition of aggregation: stronger effect = higher value; nuclei count: measured here: cell count, toxicity
[3] = inhibitors of E-selectin induction by TNFa, primary screen, imaging, HUVEC, immunofluorescence, MLSMR starter and 10KST1 sets (AID 487;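 active means visually confirmed hit in the image check and inhibition above 20%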;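 on inhibition: signal is fraction of cell area covered by stained E-selectin grains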;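 on nuclei count: 100% = median nuclei count of all wells on the same plate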); details: HUVEC TNFalpha-induced E-selectin immunofluorescence imaging, at 2 µM; inhibition: stronger effect = higher value; nuclei count: measured here: cell number, toxicity
[4] = DUSP6 inhibitors restoring Erk phosphorylation by chemical complementation, primary imaging in DUSP6-transfected HeLa (AID 609;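 active means compounds giving at least 50% inhibition in the cell-based MKP-3 phosphatase rescue imaging test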;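 on inhibition: phospho-Erk level distribution per well compared with pooled transfected vehicle control wells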); details: HeLa MKP-3 transfected, phospho-Erk imaging KS statistic, at 10 µM, cells stimulated with TPA for 15 min
[5] = molecular target: Dual specificity protein phosphatase 6 (Homo sapiens) (UniProt Q16828); assay: as above; details: HeLa MKP-3 transfected, phospho-Erk imaging KS statistic; at 10 µM; stronger effect = higher value; cells stimulated with TPA for 15 min
[6] = molecular target: Voltage-gated potassium channel subunit beta-2 (Rattus norvegicus) (UniProt P62483); assay: KvBeta enzyme negative modulators, primary screen, biochemical, NADPH fluorescence (AID 622;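 active means fluorescence slope higher than the sample average by over 3 SD, cut at about -0.22 in these data, passing the limit was not always enough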;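 further: slope of raw intensity against log time taken from 70 to 1610 s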); details: recombinant KvBeta, 4-cyanobenzaldehyde reduction, at 10 µM, stronger effect = higher value
[7] = molecular target: Voltage-gated potassium channel subunit beta-2 (Rattus norvegicus) (UniProt P62483); assay: KvBeta positive modulators, primary screen, biochemical, NADPH fluorescence (AID 623;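 active means NADPH fluorescence slope more negative than the mean of all samples by about 3 SD, 99.7% confidence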;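 further: fluorescence intensity change per second fitted from 20 to 320 s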); details: Recombinant KvBeta, NADPH fluorescence decrease slope, 10 min; at 10 µM; stronger effect = lower value
[8] = molecular target: Alpha-2C adrenergic receptor (Homo sapiens) (UniProt P18825); assay: modulators of alpha2C/GIRK thallium flux, primary screen, cell-based, HEK293 alpha2C/GIRK1/2 (AID 624;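 active means fluorescence slope after compound addition differing from the mean of all screened samples at 99.7% confidence, in either direction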;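 further: slope of fluorescence ratio to pre-addition baseline per second over 15 to 24 s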); details: thallium flux BTC fluorescence, at 10 µM, actives lie on both sides
[9] = inhibitors of larval lipid processing in zebrafish, primary screen, whole organism, PED6 fluorescence, gall bladder and intestine (AID 686;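 active means a full or partial loss of lipid-probe fluorescence in the fish gall bladder, intestine or both, judged by eye; inactive means no fluorescence loss, or compound toxic to the fish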;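 further: larvae 5 to 7 days old with five fish per well; signal comes from phospholipase A2 cleavage of quenched PED6 carried via bile; overnight exposure to compound and PED6 before scoring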); details: Zebrafish larvae PED6 lipid processing, fluorescence scoring; screened at 20 µM (by protocol)
[10] = inhibitors of Chlamydomonas gravitaxis, primary screen, whole organism, Chlamydomonas reinhardtii, WT vs cilia-less mutant, absorbance, 96-well (AID 463189); details: OD600 absorbance, 2 days, at 10 µM, stronger effect = higher value;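 further: 0% = wild type cc124 cells in DMSO and 100% = ciliumless bld1 mutant cells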
[11] = inhibitors of Sendai virus-induced IRF3 signaling, primary screen, TLR/RLR signaling modifier project, cell-based, Sendai virus stimulus, luciferase, 10K MLSCN set (AID 602276;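 active means inhibition at or above 50% at 10 µM; inactive means inhibition below 50%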;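 further: firefly luciferase from ISG56 promoter only with Renilla not read in this screen; 0% = Sendai virus plus DMSO and 100% = medium plus DMSO without virus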); details: HEK293 RL24 IRF3 luciferase reporter, at 10 µM, stronger effect = higher value
[12] = inhibitors of poly I:C-induced TLR3 signaling, primary screen, cell-based, poly I:C stimulus, luciferase, 10K MLSCN set (AID 602277;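 active means inhibition of the reporter signal at or above 50%; inactive means inhibition below 50%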); details: HEK293-TLR3 RL24 IRF3 luciferase reporter, at 10 µM, stronger effect = higher value
[13] = measured here: cell density z-score
[14] = measured here: nuclear c-Myc green intensity z-score
[15] = measured here: nuclear pErk red intensity z-score, stronger effect = higher value

Sequence of Dual specificity protein phosphatase 6 (Homo sapiens) (Q16828 whole entry, looked up): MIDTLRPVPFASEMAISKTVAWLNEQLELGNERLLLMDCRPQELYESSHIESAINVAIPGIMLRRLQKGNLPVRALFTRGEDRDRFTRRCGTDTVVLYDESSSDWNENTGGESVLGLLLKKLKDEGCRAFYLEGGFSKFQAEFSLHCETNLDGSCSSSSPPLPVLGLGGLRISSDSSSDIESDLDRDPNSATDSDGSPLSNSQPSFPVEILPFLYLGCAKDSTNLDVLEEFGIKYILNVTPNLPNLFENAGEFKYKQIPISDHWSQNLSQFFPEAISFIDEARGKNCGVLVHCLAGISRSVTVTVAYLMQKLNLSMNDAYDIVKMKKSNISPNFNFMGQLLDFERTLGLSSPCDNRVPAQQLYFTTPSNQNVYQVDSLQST
Sequence of Alpha-2C adrenergic receptor (Homo sapiens) (P18825 whole entry, looked up): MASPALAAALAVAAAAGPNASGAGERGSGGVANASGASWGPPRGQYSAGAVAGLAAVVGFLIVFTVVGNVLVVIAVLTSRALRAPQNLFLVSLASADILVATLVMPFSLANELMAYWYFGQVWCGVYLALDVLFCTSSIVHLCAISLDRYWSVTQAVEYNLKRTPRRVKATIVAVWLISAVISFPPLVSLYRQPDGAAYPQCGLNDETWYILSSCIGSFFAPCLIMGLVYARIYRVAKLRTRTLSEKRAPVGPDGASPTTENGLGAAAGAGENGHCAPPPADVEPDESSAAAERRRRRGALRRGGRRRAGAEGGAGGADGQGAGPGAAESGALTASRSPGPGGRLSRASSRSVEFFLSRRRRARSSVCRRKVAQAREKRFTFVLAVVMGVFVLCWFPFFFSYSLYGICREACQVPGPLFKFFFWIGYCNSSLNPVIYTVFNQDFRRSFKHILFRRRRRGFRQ
Sequence of Voltage-gated potassium channel subunit beta-2 (Rattus norvegicus) (P62483 whole entry, looked up): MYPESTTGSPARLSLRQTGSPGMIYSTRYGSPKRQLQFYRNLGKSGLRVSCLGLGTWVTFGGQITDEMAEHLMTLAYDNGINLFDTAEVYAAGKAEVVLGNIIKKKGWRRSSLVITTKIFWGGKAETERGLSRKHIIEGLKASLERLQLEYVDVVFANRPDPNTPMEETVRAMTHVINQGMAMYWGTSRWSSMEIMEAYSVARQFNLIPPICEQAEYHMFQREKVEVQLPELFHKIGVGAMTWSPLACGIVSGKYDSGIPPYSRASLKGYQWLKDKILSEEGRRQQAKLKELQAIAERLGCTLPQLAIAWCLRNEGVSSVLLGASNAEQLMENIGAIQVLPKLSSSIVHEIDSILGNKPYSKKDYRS

| SMILES | cell count [1] | inhibition [1] | inhibition of aggregation [2] | nuclei count [2] [%] | inhibition [3] | nuclei count [3] [%] | z-score [4, 13] | z-score [4, 14] | z-score [4, 15] | inhibition [5] | fluorescence slope [6] | NADPH fluorescence slope [7] | slope [8] | outcome [9] | inhibition [10] | inhibition [11] | inhibition [12] |
| --- | --- | --- | --- | --- | --- | --- | --- | --- | --- | --- | --- | --- | --- | --- | --- | --- | --- |
| CC(=O)OCC(=O)[C@@]1(O)[C@H](C)C[C@H]2[C@@H]3CCC4=CC(=O)C=C[C@]4(C)[C@@]3(F)[C@@H](O)C[C@@]21C | 499 | -5.8% (inactive) | 0.4% (inactive) | 45.5 | -54.1% (inactive) | 112 | -0.698 | 0.622 | -0.569 | -4.44% (inactive) | -0.495 (inactive) | -3.4e-05 (inactive) | 0.00493 (inactive) | inactive | 26.6% (inactive) | 14.1% (inactive) | 31.9% (inactive) |
| Cc1ccc2nc(C(F)(F)F)c(C#N)c(N)c2c1 | 451 | -9.7% (inactive) | 11% (inactive) | 77.3 | -14.1% (inactive) | 90.7 | -0.557 | -0.479 | -0.0348 | 1.75% (inactive) | -0.49 (inactive) | -2e-05 (inactive) | 0.00524 (inactive) | inactive | -8.78% (inactive) | 20% (inactive) | -10.8% (inactive) |
| O=C(O)CCN(CCC(=O)O)c1nnc(SCc2ccccc2)s1 | 428 | 4% (inactive) | -9.5% (inactive) | 108 | -187% (inactive) | 136 | 0.906 | -0.398 | -0.408 | -3.98% (inactive) | -0.393 (inactive) | -6e-05 (inactive) | 0.0059 (inactive) | inactive | -1.99% (inactive) | 18.7% (inactive) | 25.8% (inactive) |
| CCCCC[C@H](O)/C=C/C1=C(CCCCCCC(=O)O)C(=O)CC1 | 582 | -10.1% (inactive) | -18.7% (inactive) | 109 | -15.5% (inactive) | 111 | 0.0464 | -0.541 | -1.16 | -0.493% (inactive) | -0.474 (inactive) | -5.2e-05 (inactive) | 0.00393 (inactive) | inactive | -11.8% (inactive) | 7.96% (inactive) | 34.1% (inactive) |
| CC[C@]1(O)CC2CN(CCc3c([nH]c4ccccc34)[C@@](C(=O)OC)(c3cc4c(cc3OC)N(C=O)[C@H]3[C@@](O)(C(=O)OC)[C@H](OC(C)=O)[C@]5(CC)C=CCN6CC[C@]43[C@@H]65)C2)C1 (stereo partly drawn) | 496 | 31.7% (active) | -69.9% (inactive) | 1.5 | -122% (inactive) | 76.8 | 0.276 | -0.499 | 1.19 | 27.9% (inactive) | -0.439 (inactive) | -3.8e-07 (inactive) | 0.00563 (inactive) | inactive | -2.94% (inactive) | 32.7% (inactive) | 85.7% (active) |
| Cc1nnc2n(Cc3ccccc3)c(=O)c3c4c(sc3n12)COC(C(C)C)C4 (stereo not drawn) | 511 | 9.8% (inactive) | 29.9% (inactive) | 80.8 | -54.8% (inactive) | 118 | 0.665 | -0.394 | -1.52 | -1.12% (inactive) | -0.46 (inactive) | -0.000365 (inactive) | 0.00653 (inactive) | inactive | 146% (active) | 11.6% (inactive) | 3.4% (inactive) |
| CCCCCCCCNC(C)C(O)c1ccc(SC(C)C)cc1 (stereo not drawn) | 561 | -16% (inactive) | -10.4% (inactive) | 105 | -40.8% (inactive) | 112 | 1.06 | -0.321 | -0.268 | 25.1% (inactive) | -0.477 (inactive) | -6.9e-05 (inactive) | 0.00365 (inactive) | inactive | 151% (active) | 19.5% (inactive) | -3.66% (inactive) |
| CCCSc1ccc2nc(NC(=O)OC)[nH]c2c1 | 574 | 3% (inactive) | -22.3% (inactive) | 15.7 | -115% (inactive) | 123 | 0.0938 | 0.921 | 0.811 | -5.24% (inactive) | -0.486 (inactive) | -8.1e-05 (inactive) | 0.00562 (inactive) | inactive | -13.8% (inactive) | 26.9% (inactive) | -19.4% (inactive) |
| CCC[C@@H]1C[C@@H](C(=O)N[C@H]([C@@H](C)O)[C@H]2O[C@H](SC)[C@H](O)[C@@H](O)C2O)N(C)C1 (stereo partly drawn) | 619 | -4.3% (inactive) | 2.3% (inactive) | 101 | -57.7% (inactive) | 123 | -0.311 | -0.277 | 0.417 | 8% (inactive) | -0.465 (inactive) | 2.2e-06 (inactive) | 0.0059 (inactive) | inactive | 35.8% (inactive) | 19.5% (inactive) | 27.3% (inactive) |
| Cc1ccc(/C(O)=C2/C(=O)C(=O)N(Cc3ccco3)C2c2cccs2)cc1 (stereo not drawn) | 592 | -1.5% (inactive) | -9.7% (inactive) | 111 | -40.6% (inactive) | 136 | -0.164 | 0.546 | 1.58 | -18.6% (inactive) | -0.497 (inactive) | -6.4e-05 (inactive) | 0.00587 (inactive) | inactive | -4.07% (inactive) | -8% (inactive) | 3.2% (inactive) |
| CN(C)CCC=C1c2ccccc2CCc2ccccc21 | 541 | -3.1% (inactive) | 2.1% (inactive) | 107 | -17.7% (inactive) | 126 | 0.892 | -0.494 | 0.732 | -0.493% (inactive) | -0.449 (inactive) | -6.5e-05 (inactive) | 0.00605 (inactive) | inactive | 6.87% (inactive) and 12.5% (inactive) | -9.05% (inactive) | 51% (active) |
| CC1C/C=C/C=C/C=C/C=C/C(O[C@@H]2O[C@H](C)[C@@H](O)[C@H](N)[C@@H]2O)CC2OC(O)(CC(O)CC3OC3/C=C/C(=O)O1)CC(O)C2C(=O)O (stereo partly drawn) | 624 | -3.2% (inactive) | 0.7% (inactive) | 111 | -59.4% (inactive) | 135 | -0.528 | -0.94 | -0.621 | 11.3% (inactive) | -0.469 (inactive) | -4.6e-05 (inactive) | 0.00542 (inactive) | inactive | 1.43% (inactive) | 7.33% (inactive) | 28.4% (inactive) |
| NS(=O)(=O)c1cc2c(cc1Cl)NC(C(Cl)Cl)NS2(=O)=O (stereo not drawn) | 646 | -8.4% (inactive) | 4.9% (inactive) | 109 | -57% (inactive) | 134 | -1.31 | -0.533 | 1.7 | -4.44% (inactive) | -0.512 (inactive) | -2e-05 (inactive) | 0.00475 (inactive) | inactive | 3.47% (inactive) | 13.9% (inactive) | 35.5% (inactive) |
| COc1ccc(C2/C(=C(/O)c3ccccc3)C(=O)C(=O)N2c2ncccn2)cc1OC (stereo not drawn) | 460 | -0.7% (inactive) | 2.3% (inactive) | 108 | -7.4% (inactive) | 151 | -0.394 | 1.14 | -0.858 | 11.4% (inactive) | -0.338 (inactive) | -3.2e-05 (inactive) | 0.00532 (inactive) | inactive | -1.92% (inactive) | 7.62% (inactive) | 3.83% (inactive) |
| N[C@@H](C(=O)N[C@@H]1C(=O)N2C(C(=O)O)=C(Cl)CS[C@H]12)c1ccccc1 | 693 | -2% (inactive) | -5.3% (inactive) | 113 | -84.8% (inactive) | 122 | -0.332 | -0.293 | -0.889 | 7.39% (inactive) | -0.441 (inactive) | -5.1e-05 (inactive) | 0.00559 (inactive) | inactive | 21.4% (inactive) | 12.2% (inactive) | 28.5% (inactive) |
| COc1ccc(Cl)cc1C(=O)NCCc1ccc(S(=O)(=O)NC(=O)NC2CCCCC2)cc1 | 517 | -3.1% (inactive) | -17.2% (inactive) | 105 | 48.6% (inactive) | 80.7 | 0.545 | -1.59 | -0.882 | 5.79% (inactive) | -0.462 (inactive) | -5.3e-05 (inactive) | 0.00532 (inactive) | inactive | 3.54% (inactive) and -10.9% (inactive) | 19.2% (inactive) | 42.8% (inactive) |
| Cc1cc(-c2ccccc2)nnc1NCCN1CCOCC1 | 674 | 5.8% (inactive) | -29.4% (inactive) | 99.9 | -64.4% (inactive) | 119 | 0.561 | 0.88 | 0.22 | 25.7% (inactive) | -0.472 (inactive) | -2e-05 (inactive) | 0.00515 (inactive) | inactive | 15.7% (inactive) | 13.3% (inactive) | 33.7% (inactive) |
| Cc1nc(-c2coc3cc(OCC(=O)O)ccc3c2=O)cs1 | 642 | -9% (inactive) | 16.4% (inactive) | 100 | -136% (inactive) | 114 | -0.205 | 0.979 | 0.055 | 11.9% (inactive) | -0.552 (inactive) | -4.6e-05 (inactive) | 0.00509 (inactive) | inactive | 29.5% (inactive) | 20.3% (inactive) | 15.4% (inactive) |
| CN(C)CCCN1c2ccccc2CCc2ccc(Cl)cc21 | 621 | -7.8% (inactive) | -25.6% (inactive) | 113 | -129% (inactive) | 124 | -0.576 | 1.08 | 1.97 | 7.39% (inactive) | -0.41 (inactive) | 3.7e-05 (inactive) | 0.00326 (inactive) | active; weak signal in gallbladder and intestine | 16.7% (inactive) and 70.6% (active) | 14.9% (inactive) | 13.5% (inactive) |
